Shown is part of a subset that was picked to be rich in hits.
IDE exosite inh – exo-site inhibitors of human IDE, primary screen, biochemical, fluorescence anisotropy, probe displacement; Insulin-degrading enzyme (Homo sapiens), P14735; purified IDE, FL-6b probe fluorescence polarization; stronger effect = lower value; z-score at 20 µM; hit rate 6.3% among 17,000;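 active = z-score of -3 or lower, meaning strong loss of probe binding signal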;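 also: His-tagged human IDE residues 42-1019 made in E. coli with 30 nM FL-6b probe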
Target sequence (P14735 42-1019 limits assumed): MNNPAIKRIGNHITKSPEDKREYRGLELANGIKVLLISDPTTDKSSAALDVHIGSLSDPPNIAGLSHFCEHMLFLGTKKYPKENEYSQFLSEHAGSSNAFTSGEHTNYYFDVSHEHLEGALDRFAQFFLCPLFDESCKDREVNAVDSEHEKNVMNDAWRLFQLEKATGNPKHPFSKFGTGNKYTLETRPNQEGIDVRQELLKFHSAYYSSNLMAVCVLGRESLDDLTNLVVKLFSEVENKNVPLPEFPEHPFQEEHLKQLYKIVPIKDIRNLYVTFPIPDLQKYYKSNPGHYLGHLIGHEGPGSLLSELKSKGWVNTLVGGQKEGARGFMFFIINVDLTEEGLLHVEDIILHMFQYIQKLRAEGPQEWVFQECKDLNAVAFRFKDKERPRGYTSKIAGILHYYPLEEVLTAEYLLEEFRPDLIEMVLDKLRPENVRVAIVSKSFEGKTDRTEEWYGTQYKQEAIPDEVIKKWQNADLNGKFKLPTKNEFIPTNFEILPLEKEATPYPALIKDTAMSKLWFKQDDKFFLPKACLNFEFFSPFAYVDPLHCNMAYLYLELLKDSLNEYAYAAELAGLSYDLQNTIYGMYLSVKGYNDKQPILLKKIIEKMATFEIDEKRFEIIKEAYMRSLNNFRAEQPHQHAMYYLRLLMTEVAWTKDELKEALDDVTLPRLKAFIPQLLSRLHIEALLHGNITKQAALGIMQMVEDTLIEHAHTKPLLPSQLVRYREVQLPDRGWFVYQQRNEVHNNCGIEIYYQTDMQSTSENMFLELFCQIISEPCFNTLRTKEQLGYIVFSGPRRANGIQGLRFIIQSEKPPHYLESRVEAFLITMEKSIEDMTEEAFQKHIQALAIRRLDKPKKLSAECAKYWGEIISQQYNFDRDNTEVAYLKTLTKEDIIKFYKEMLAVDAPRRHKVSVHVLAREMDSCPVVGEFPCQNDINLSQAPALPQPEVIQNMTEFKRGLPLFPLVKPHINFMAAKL
* marks the source's active call; other numbers are inactive results.

SMILES | IDE exosite inh
O=C(Nc1ccccc1)[C@H]1[C@H](CO)[C@H]2Cn3c(cccc3=O)[C@@H]1N2C(=O)c1ccc(F)cc1 | 1.1
O=C(c1ccccc1F)N1CC(=O)N2[C@H](C1)[C@@H](c1ccc(-c3cccnc3)cc1)[C@@H]2CO | -3.1*
Cn1cnc(S(=O)(=O)N2CCCCN3[C@@H](CO)[C@H](c4ccc(-c5ccccc5F)cc4)[C@@H]3C2)c1 | 0.11
Cc1ccccc1-c1ccc([C@H]2[C@H](CO)N3CCCCN(C(=O)c4cccnc4)C[C@@H]23)cc1 | -3.9*
COc1cccc(-c2ccc([C@@H]3[C@H](CO)N4CCCCN(C(=O)NC(C)C)C[C@@H]34)cc2)c1 | -6.5*
COc1ccc(CN2CC3(CN(C(=O)Cc4ccccc4)C3)c3c([nH]c4cc(OC)ccc34)[C@@H]2CO)cc1 | -1.7
O=C(C[C@H]1C[C@@H]2c3cc(NC(=O)Nc4ccccc4)ccc3O[C@@H]2[C@H](CO)O1)NCc1ccccc1 | 0
CCC(=O)N1CC(=O)N2[C@H](CO)[C@H](c3ccc(-c4ccccc4F)cc3)[C@@H]2C1 | -2.1
COc1ccc(C#Cc2ccc3c(c2)[C@@H]2[C@@H](CCN2Cc2nccs2)[C@@H](CO)N3)cc1 | 0.28
COCC(=O)N1[C@@H]2c3ccc(-c4ccncc4)c(=O)n3C[C@@H]2[C@@H](CO)[C@@H]1C(=O)Nc1ccccc1 | 0.62
O=C(O)C[C@@H]1C[C@@H]2c3cc(NC(=O)Nc4ccc(C(F)(F)F)cc4)ccc3O[C@@H]2[C@@H](CO)O1 | -0.93
Cc1cccc(-c2ccc([C@@H]3[C@H](CO)N4CCCCN(CCC(F)(F)F)C[C@@H]34)cc2)c1 | -2.7
CC(=O)N1[C@H](CO)[C@@H](c2ccccc2)C12CN(S(=O)(=O)c1ccccc1)C2 | 1.5
COc1cccc(S(=O)(=O)N2CCCCN3[C@H](CO)[C@@H](c4ccc(-c5cncnc5)cc4)[C@@H]3C2)c1 | -0.62
COc1ccccc1C#Cc1ccc([C@@H]2[C@H](C#N)N(C(=O)C3CCC3)[C@H]2CO)cc1 | -7.1*
CCCC#Cc1ccc([C@@H]2[C@H]3CN(S(=O)(=O)Cc4ccccc4)CCCCN3[C@H]2CO)cc1 | 3.8
COc1ccc(-c2ccc([C@H]3[C@@H](C#N)N[C@@H]3CO)cc2)cc1 | 3.1
COc1ccc2c3c([nH]c2c1)[C@H](CO)N(Cc1cccnc1)CC31CCN(C(=O)CN(C)C)CC1 | -1.2
OC[C@H]1[C@H](c2ccc(/C=C/c3ccccc3)cc2)[C@@H]2CN(Cc3cccnc3)CCCCN12 | -2.4
O=C(C1CCOCC1)N1C[C@@H]2N[C@H](C1)C2c1ccc(-c2cncnc2)cc1 (stereo not given in full) | 3.1
COc1cccc(C#Cc2ccc([C@@H]3[C@@H](CO)N(C(=O)C4CCCCC4)[C@H]3C#N)cc2)c1 | 4.7
O=C(NC[C@@H]1[C@@H](c2ccccc2)[C@@H](CO)N1Cc1ccccn1)NC1CCCC1 | 4.4
COc1ccc(-c2ccc([C@@H]3[C@@H](C#N)N(C(=O)NC4CCCCC4)[C@H]3CO)cc2)cc1 | 1.1
O=C(NC[C@@H]1N[C@@H](CO)[C@@H]1c1ccc(C2=CCCC2)cc1)c1ccccc1 | 4.6
O=C(Nc1ccccc1F)N1CCCCN2[C@H](CO)[C@@H](c3ccc(C4=CCCC4)cc3)[C@@H]2C1 | 4.7
SMILES | IDE exosite inh
COc1cccc(S(=O)(=O)N2CCCCN3[C@H](CO)[C@H](c4ccc(C#CCC(C)C)cc4)[C@@H]3C2)c1 | 1.7
COc1ccc2c3c(n(C)c2c1)[C@H](CO)N(C)CC31CN(C(=O)Nc2c(C)noc2C)C1 | 0.53
C/C=C/c1ccc([C@H]2[C@@H](CO)N3C(=O)CN(C(=O)NC4CCCCC4)C[C@@H]23)cc1 | -0.75
COc1ccc(-c2ccc([C@@H]3[C@H]4CN(C(=O)NC(C)C)CC(=O)N4[C@H]3CO)cc2)cc1 | -0.33
CN1C(=O)c2cc(NS(C)(=O)=O)ccc2OC[C@@H]2O[C@@H](CC(=O)N3CCOCC3)CC[C@H]21 | -1
COc1ccc(NC(=O)N2C[C@H](O)COC[C@@H]3O[C@H](CC(=O)NCc4ccncn4)CC[C@H]32)cc1 | 0.18
CCS(=O)(=O)Nc1ccc2c(c1)C(=O)N(C)[C@@H]1CC[C@H](CC(=O)NCc3ccc(OC)cc3)O[C@H]1CO2 | 0.06
Cc1ccccc1-c1ccc([C@H]2[C@@H](CO)N3C(=O)CN(C(=O)Cc4ccccn4)C[C@@H]23)cc1 | -17*
O=C(C1CCC1)N1CC(=O)N2[C@H](CO)[C@@H](c3ccc(C#Cc4cccc(F)c4)cc3)[C@H]2C1 | -6.9*
CC(=O)N1CCCCN2[C@H](CO)[C@H](c3ccc(-c4ccc(C)cc4)cc3)[C@@H]2C1 | 0.45
COc1ccccc1-c1ccccc1[C@H]1[C@@H](CO)N(C(=O)C2CCC2)[C@H]1C#N | 2.7
N#C[C@@H]1[C@H](c2ccccc2-c2ccccc2)[C@@H](CO)N1C(=O)Cc1ccncc1 | 1.1
Cc1ccccc1-c1ccc([C@H]2[C@@H](CO)N3CCCCN(S(C)(=O)=O)C[C@@H]23)cc1 | -2.3
C[C@@H]1CCCCO[C@H](CN(C)S(=O)(=O)c2ccccc2)[C@@H](C)CN([C@@H](C)CO)C(=O)c2cc(NC(=O)Nc3ccc4c(c3)OCO4)ccc2O1 | 1.5
COc1ccc(-c2ccc([C@H]3[C@@H](C#N)N(C(=O)NC4CCCCC4)[C@@H]3CO)cc2)cc1 | 3
O=C(CN1CCOCC1)N1CCCCN2[C@@H](CO)[C@@H](c3ccc(C#Cc4ccccc4F)cc3)[C@@H]2C1 | -4.6*
COc1ccc(C#Cc2ccc([C@H]3[C@H]4CN(C(C)=O)CC(=O)N4[C@H]3CO)cc2)cc1 | 2.7
CCCNC(=O)N1CC(=O)N2[C@H](C1)[C@@H](c1ccc(-c3ccc(F)cc3)cc1)[C@@H]2CO | 0.76
CCC(=O)N1CC(=O)N2[C@H](CO)[C@H](c3ccc(-c4ccccc4F)cc3)[C@H]2C1 | -7.4*
O=C(C[C@@H]1CC[C@@H]2[C@H](COC[C@H](O)CN2C(=O)c2cc(Cl)cc(Cl)c2)O1)N1CCc2ccccc2C1 | -0.31
Cc1ccccc1-c1ccc([C@H]2[C@H]3CN(C(=O)Nc4ccc(F)cc4)CCCCN3[C@H]2CO)cc1 | 3.4
COc1ccc(C#Cc2ccc([C@H]3[C@@H](CO)N4C(=O)CN(C(=O)c5ccncc5)C[C@@H]34)cc2)cc1 | 0.67
O=C(Nc1ccccc1F)N1CCCCN2[C@H](CO)[C@H](c3ccc(C#Cc4cccnc4)cc3)[C@H]2C1 | -6.9*
CC(=O)N1CCCCN2[C@H](C1)[C@@H](c1ccc(C#Cc3ccccc3F)cc1)[C@@H]2CO | -4.5*
COc1ccc(CN2C[C@H](O)COC[C@H]3O[C@@H](CC(=O)N(C)C)CC[C@@H]32)cc1 | -0.8
COc1ccc(-c2ccc([C@H]3[C@@H](C#N)N(C(=O)NC(C)C)[C@@H]3CO)cc2)cc1 | -1.3
COc1ccc(C#Cc2ccc([C@H]3[C@H](CO)N4C(=O)CN(C(C)=O)C[C@@H]34)cc2)cc1 | 2.3
CN1C(=O)c2cc(NC(=O)C3CCOCC3)ccc2OC[C@H]2O[C@@H](CC(=O)NCC3CCCCC3)CC[C@H]21 | -0.74
COc1ccc(C#Cc2ccc([C@@H]3[C@@H](CO)N4C(=O)CN(C(=O)c5cccnc5)C[C@H]34)cc2)cc1 | 0.11
C/C=C/c1ccc([C@@H]2[C@@H](CO)N[C@@H]2CN(CC)C(=O)c2ccccn2)cc1 | 3.7

Source: PubChem BioAssay
